# Unmarked numbers belong to inactive results. For some of these results: Measured potencies and affinities stand elsewhere. Activity calls are given as the source filed them. Unless noted, no rule for the calls is given here.
# Experiments:
# [1] = antimalarial activity against Dd2 strain (AID 2302;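 active = growth inhibition above 50% at the single 2 µM test dose, taken to imply half-maximal potency below 2 µM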;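 also: 0% = DMSO untreated growth and 100% = chloroquine plus artemisinin killed control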); conditions: P. falciparum Dd2 in RBCs, LDH growth readout, 72 h; at 2 µM; active compounds read high
# [2] = HepG2 cytotoxicity, primary screen, cytotoxicity control for P. falciparum antimalarial project, cell-based, ATP luminescence (AID 2303;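 active = inhibition above 50%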;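 also: 0% = DMSO wells and 100% = digitonin-killed cells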); conditions: HepG2 viability, 24-48 h, at 10 µM, active compounds read high
# [3] = biological target: L-lactate dehydrogenase (Plasmodium falciparum (isolate CDC / Honduras)) (UniProt Q27743); experiment: PfLDH activity inhibition – cell lysate, 3D7 strain, counter-screen for P. falciparum growth inhibition project (AID 2304);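 also: 0% = vehicle and 100% = reference inhibitor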; conditions: P. falciparum 3D7 crude extract, LDH APAD/NBT absorbance; at 2 µM; active compounds read high
# [4] = inhibition of 3D7 malaria parasite growth – strain 3D7 (AID 2306);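 also: 0% = DMSO wells and 100% = chloroquine plus artemisinin control wells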; conditions: P. falciparum 3D7 erythrocytic growth, LDH absorbance, 72 h; at 2 µM; active compounds read high
# [5] = biological target: Calcium-dependent protein kinase 1 (Plasmodium falciparum (isolate 3D7)) (UniProt P62344); experiment: PfCDPK1 kinase inhibitors, biochemical, TCAMS library (AID 1159585; cut-off not given, nearly all actives have IC50 up to about 0.98 µM;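 also: inhibitors leave more ATP so luminescence rises with inhibition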); conditions: recombinant PfCDPK1, Kinase-Glo ATP depletion luminescence
# [6] = biological target: Plasmodium falciparum protein kinase 6 (PK6, PF3D7_1337100) (UniProt Q8IDW1); experiment: PfPK6 kinase inhibitors, biochemical, TCAMS library (AID 1159586); conditions: recombinant PfPK6, Kinase-Glo ATP depletion luminescence
# [7] = biological target: Protein kinase 7 (PK7), Plasmodium falciparum 3D7 (PF3D7_0213400) (UniProt Q7YTF7); experiment: inhibition of Plasmodium PK7 catalytic activity – biochemical, TCAMS antimalarial set, Kinase-Glo luminescence (AID 1159587); conditions: recombinant PfPK7, Kinase-Glo ATP depletion luminescence
# [8] = biological target: Calcium-dependent protein kinase 4 (Plasmodium falciparum (isolate 3D7)) (UniProt Q8IBS5); experiment: PfCDPK4 kinase inhibitors, biochemical, TCAMS library (AID 1159588; cut-off not given, nearly all actives have IC50 up to about 0.91 µM); conditions: recombinant PfCDPK4, Kinase-Glo ATP depletion luminescence
# Sequence of Calcium-dependent protein kinase 4 (Plasmodium falciparum (isolate 3D7)) (Q8IBS5 whole entry, looked up): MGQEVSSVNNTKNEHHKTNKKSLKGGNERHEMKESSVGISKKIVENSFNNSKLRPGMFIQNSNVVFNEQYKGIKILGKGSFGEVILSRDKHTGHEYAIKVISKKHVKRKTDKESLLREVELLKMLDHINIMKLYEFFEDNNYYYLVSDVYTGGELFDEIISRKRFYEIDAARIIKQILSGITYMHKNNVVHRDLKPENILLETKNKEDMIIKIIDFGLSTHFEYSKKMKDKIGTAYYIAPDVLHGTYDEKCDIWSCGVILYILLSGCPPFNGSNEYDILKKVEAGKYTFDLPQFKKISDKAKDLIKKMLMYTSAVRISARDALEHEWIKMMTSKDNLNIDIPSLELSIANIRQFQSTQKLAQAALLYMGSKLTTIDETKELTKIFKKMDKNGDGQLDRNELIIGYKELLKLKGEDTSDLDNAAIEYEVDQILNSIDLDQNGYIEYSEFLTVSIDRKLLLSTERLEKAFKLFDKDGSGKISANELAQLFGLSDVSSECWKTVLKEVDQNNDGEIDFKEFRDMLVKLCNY
# Sequence of Calcium-dependent protein kinase 1 (Plasmodium falciparum (isolate 3D7)) (P62344 whole entry, looked up): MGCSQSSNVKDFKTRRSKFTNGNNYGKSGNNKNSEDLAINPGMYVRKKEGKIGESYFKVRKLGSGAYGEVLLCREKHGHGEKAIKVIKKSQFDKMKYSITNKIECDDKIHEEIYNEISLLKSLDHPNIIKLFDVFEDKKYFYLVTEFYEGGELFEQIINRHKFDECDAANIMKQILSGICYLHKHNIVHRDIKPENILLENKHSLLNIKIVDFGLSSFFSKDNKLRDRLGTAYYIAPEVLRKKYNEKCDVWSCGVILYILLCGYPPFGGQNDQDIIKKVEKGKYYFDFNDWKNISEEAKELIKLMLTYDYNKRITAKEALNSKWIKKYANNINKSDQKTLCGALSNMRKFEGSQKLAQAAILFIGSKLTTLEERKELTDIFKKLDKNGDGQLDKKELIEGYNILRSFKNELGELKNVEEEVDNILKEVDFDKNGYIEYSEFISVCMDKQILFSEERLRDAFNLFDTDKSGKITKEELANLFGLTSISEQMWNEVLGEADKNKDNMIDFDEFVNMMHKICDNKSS
# Sequence of Plasmodium falciparum protein kinase 6 (PK6, PF3D7_1337100) (Q8IDW1 1-305): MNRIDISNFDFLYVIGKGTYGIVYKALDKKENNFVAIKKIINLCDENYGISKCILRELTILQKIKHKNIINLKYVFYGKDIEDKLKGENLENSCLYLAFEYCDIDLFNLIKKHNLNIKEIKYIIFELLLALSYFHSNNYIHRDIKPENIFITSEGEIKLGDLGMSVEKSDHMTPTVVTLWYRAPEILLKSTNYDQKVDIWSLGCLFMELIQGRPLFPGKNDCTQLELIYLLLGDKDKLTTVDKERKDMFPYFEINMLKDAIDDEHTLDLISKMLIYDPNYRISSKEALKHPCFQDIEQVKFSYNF
# Sequence of L-lactate dehydrogenase (Plasmodium falciparum (isolate CDC / Honduras)) (Q27743 whole entry, looked up): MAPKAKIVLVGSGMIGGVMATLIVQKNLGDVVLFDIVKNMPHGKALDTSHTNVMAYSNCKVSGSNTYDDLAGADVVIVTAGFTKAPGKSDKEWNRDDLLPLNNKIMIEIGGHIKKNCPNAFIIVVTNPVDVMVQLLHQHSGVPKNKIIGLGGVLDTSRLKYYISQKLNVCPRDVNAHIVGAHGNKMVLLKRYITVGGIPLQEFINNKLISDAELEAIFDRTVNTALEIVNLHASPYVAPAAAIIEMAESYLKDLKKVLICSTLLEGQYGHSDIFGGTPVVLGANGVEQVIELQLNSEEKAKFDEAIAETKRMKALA
# Sequence of Protein kinase 7 (PK7), Plasmodium falciparum 3D7 (PF3D7_0213400) (Q7YTF7 1-343): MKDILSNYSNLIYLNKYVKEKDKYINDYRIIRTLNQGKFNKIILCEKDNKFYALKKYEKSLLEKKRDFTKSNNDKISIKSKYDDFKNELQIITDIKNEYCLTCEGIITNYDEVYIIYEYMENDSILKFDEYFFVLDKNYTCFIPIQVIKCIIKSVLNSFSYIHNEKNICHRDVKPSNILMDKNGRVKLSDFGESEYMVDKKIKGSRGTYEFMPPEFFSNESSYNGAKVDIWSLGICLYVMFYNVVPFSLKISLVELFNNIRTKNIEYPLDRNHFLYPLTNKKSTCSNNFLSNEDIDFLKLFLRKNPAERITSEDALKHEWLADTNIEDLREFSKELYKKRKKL
Compound,growth inhibition [1],inhibition [2],inhibition [3] [%],growth inhibition [4],outcome [5],outcome [6],outcome [7],outcome [8]
COc1cc2c(cc1OCCN1CCC(N3CCCCC3)CC1)N(C(=O)/C=C/c1ccccc1OC(F)(F)F)CC2,93% (active),64% (active),-7,101% (active),inactive,inactive,inactive,inactive
O=C(CSc1n[nH]c(=O)n1Cc1ccccc1)Nc1ccccc1-c1ccccc1,36%,-8%,3,89% (active),inactive,inactive,inactive,inactive
Oc1ccc2[nH]c(-c3ccc(F)cc3F)nc2c1CN1CCC(O)(c2ccccc2)CC1,70% (active),16%,-2,96% (active),inactive,inactive,inactive,inactive
CCOc1cc(C(=O)NCCCN2CCCCC2C)ccc1-c1nc2ccc(Cl)cc2[nH]1 (stereo not given),0%,2%,-2,89% (active),inactive,inactive,inactive,inactive
O=C(/C=C/c1ccc(-c2ccccc2)cc1)NCCCCCN1CCC(c2c[nH]c3ccccc23)CC1,23%,91% (active),6,97% (active),inactive,inactive,inactive,inactive
CN(C)CCN(Cc1ccccc1-c1ccc(CNCCc2ccccc2)cc1)C(=O)NC1CCCCC1,89% (active),98% (active),-1,88% (active),inactive,inactive,inactive,inactive
C=CCn1c(Sc2ccc(C#N)c([N+](=O)[O-])c2)nnc1-c1ccc(OC)cc1,74% (active),-5%,0,96% (active),inactive,inactive,inactive,inactive
Fc1ccccc1-c1cc(Nc2ccncc2)nc(-c2cccnc2)n1,89% (active),91% (active),3,103% (active),inactive,inactive,inactive,inactive
COC(=O)c1cccc(CNCc2cccc(-c3ccc(-c4nc5ccccc5[nH]4)cc3)c2)c1,51% (active),-3%,4,99% (active),inactive,inactive,inactive,inactive
Cc1cc(C(=O)CN2C(=O)NC3(CCCc4ccccc43)C2=O)c(C)n1Cc1ccc(F)cc1 (stereo not given),53% (active),4%,2,92% (active),inactive,inactive,inactive,inactive
Cc1cc(-c2cccc(CNC3CCN(C)CC3)c2)ccc1S(=O)(=O)NCc1ccccc1,90% (active),53% (active),4,99% (active),inactive,inactive,inactive,inactive
N#Cc1ccc(S(=O)(=O)N2C(c3cccc([N+](=O)[O-])c3)C(C(=O)c3ccccc3)N(C3CCCCC3)C2c2cccc([N+](=O)[O-])c2)cc1 (stereo not given),79% (active),16%,-1,83% (active),inactive,inactive,inactive,inactive
Cc1cc(-c2ccc(CNCc3ccsc3)cc2)ccc1S(=O)(=O)NCCN1CCCC1,49%,57% (active),-1,99% (active),inactive,inactive,inactive,inactive
COCCOc1nc(N)nc2ncc(Cc3cc(OC)ccc3OC)c(C)c12,0%,61% (active),-5,96% (active),inactive,inactive,inactive,inactive
O=C(NC1CCC(N2CCC(Cc3ccc(F)cc3)CC2)CC1)c1cc2ccccc2[nH]1 (stereo not given),39%,60% (active),-2,98% (active),inactive,inactive,inactive,inactive
CCOc1cc(C(=O)NCCCN2CCN(c3cccc(Cl)c3)CC2)ccc1-c1nc2cc(Cl)c(F)cc2[nH]1,19%,16%,7,96% (active),inactive,inactive,inactive,inactive
O=C(NC1CCN(Cc2ccc(F)cc2)CC1)c1ccc(-c2cccc(C(F)(F)F)c2)s1,11%,88% (active),4,83% (active),inactive,inactive,inactive,inactive
O=C(Nc1ccc(-c2cccc(CN3CCC(O)CC3)c2)cc1)c1cccc(Cl)c1,14%,50% (active),3,94% (active),inactive,inactive,inactive,inactive
O=C(/C=C/c1ccc(Cl)cc1)NCCCCCN1CCCC(C(=O)Nc2cccc(Cl)c2)C1 (stereo not given),4%,21%,0,96% (active),inactive,inactive,inactive,inactive
COc1ccc2nccc([C@@H](O)CN3CCC(NCCOc4cccc(C(F)(F)F)c4)CC3)c2c1,74% (active),16%,3,102% (active),inactive,inactive,inactive,inactive

# — PubChem BioAssay
